Consider 30 compounds from ChEMBL document CHEMBL3988442, “University of Dundee, Small-Polar-MMV Screening Library” (2021).

Screen size: about 48,000 compounds; about 13,000 (27%) showed an effect of 50% or more. The list shows a part of the results.

This test has as its system Wolbachia pipientis. In words: Anti-Wolbachia Cell-Based Screen. The class given is functional. Also on record: scale not given: in the data most compounds retested in dose-response had high values. Conditions: 5 µM.
Turning to `CN(CCc1ccccn1)c1cc(N2CCCCC2)ncn1`, the “Percent Effect” value is reported as -10.66%.

`CCCNc1ncc(C2CC(=O)NCc3nc4ccccn4c32)cn1` (stereo not given): the “Percent Effect” value was 19.88%.

As for `COCc1nc2cc(NCc3nc(C)cs3)ccc2o1`, the “Percent Effect” value is 14.28%.

Turning to `CN1CCCc2ccc(S(=O)(=O)NC(=O)C3CC=CC3)cc21`, the “Percent Effect” value is on record as -3.642%.

`CC(Cn1cnc2cn(C)nc2c1=O)Oc1cccnc1` (stereo not given): the “Percent Effect” value is given as -0.8182%.

For the compound `COCCO[C@H]1CCN(c2ccc(C)nn2)[C@H]1Cc1cccnc1.O=C(O)C(F)(F)F.O=C(O)C(F)(F)F`, the “Percent Effect” value turned out to be 97.63%.

For `CCN1CCC2(CC1)CC(NC(=O)NC)c1cc(C)ccc12.O=C(O)C(F)(F)F` (stereo not given), the “Percent Effect” value is -18.25%.

Consider `COCCn1ccc(NC(=O)Nc2ccncc2)n1`, for which the “Percent Effect” value is on record as 5.636%.

Consider `CCNC(=O)Cc1ccc(NC(=O)NC(CC)CC)cc1`, for which the “Percent Effect” value is recorded as 3.76%.

For `Cc1ncc(-c2ccnc(N[C@@H](C)CO)n2)c(C2CCCCC2)n1`, the “Percent Effect” value was 99.14%.

On to `COc1ccc(C(=O)O)cc1-c1cccc(C(C)N(C)C)c1` (stereo not given), for which the “Percent Effect” value is given as -0.7125%.

On to `CN(C)S(=O)(=O)c1ccc(CN2CCCC2c2ccsc2)o1` (stereo not given), for which the “Percent Effect” value stood at 153.1%.

On to `Cc1ccc(S(=O)(=O)N2CC(C)Oc3ncccc32)c(F)c1` (stereo not given), for which the “Percent Effect” value is -7.297%.

Regarding `O=C(O)C(F)(F)F.O=C([C@@H]1CC[C@@H]2[C@@H](CCN2Cc2cccc(F)c2)O1)N1CCCCO1`, the “Percent Effect” value is listed as -25.86%.

Consider `c1ccc2oc(NC3CCCN(Cc4noc(C5CC5)n4)C3)nc2c1` (stereo not given), for which the “Percent Effect” value was 2.188%.

Turning to `O=C(C1CCCC1)N1CCOC(c2nc(-c3ncccn3)no2)C1` (stereo not given), the “Percent Effect” value was found to be 90.83%.

With `Cc1noc(-c2c[nH]nc2C2CCCN2C(=O)c2ccccc2)c1C` (stereo not given), the “Percent Effect” value worked out at 143.3%.

With `Cc1cc(C)n(CC(=O)N2CCCCC2CCN2CCCC2=O)c(=O)n1` (stereo not given), the “Percent Effect” value stood at 117.3%.

For `CCOc1ccc(OC2CCCN(c3cnn(C)c3)C2=O)cc1` (stereo not given), the “Percent Effect” value was 7.424%.

As for `CC(NC(=O)NC1CCN(Cc2ccncc2)CC1)c1ccccc1F` (stereo not given), the “Percent Effect” value is listed as -8.351%.

Take `COC(=O)N1CCCC(C(=O)Nc2nc(C)c(SC)s2)C1` (stereo not given): the “Percent Effect” value is listed as -4.415%.

On to `COCC(C)NC(=O)N(C)Cc1cc(C)on1` (stereo not given), for which the “Percent Effect” value is -2.25%.

For the compound `c1cncc(-c2ccc3c(c2)C2(CCNCC2)CC3)c1`, the “Percent Effect” value is given as 1.24%.

`O=C(NC1CC1)c1nc2c(o1)CN(c1ncccn1)C2`: the “Percent Effect” value is -9.105%.

As to `COCC1COCCC12CCN(S(=O)(=O)c1ccc(C)cc1)CC2` (stereo not given), the “Percent Effect” value came out at 101.4%.

Turning to `O=C(CN1CCCC1c1nc(-c2ccccn2)no1)N1CCOCC1` (stereo not given), the “Percent Effect” value is listed as -3.547%.

With `CCc1ccc2c(c1)C(CCNC(=O)CCc1ccsc1)C(=O)N2` (stereo not given), the “Percent Effect” value is 24.64%.

As to `Cn1cccc1C(=O)N1CC[C@H]2[C@H]1CCN2CC1CCOCC1.O=C(O)C(F)(F)F`, the “Percent Effect” value is -12.52%.

Turning to `N#CCCN(CC1CCOC1)Cn1ccc(-c2ccccc2)n1` (stereo not given), the “Percent Effect” value stood at -2.845%.

`O=C(NCCn1ccnc1C1CCOC1)c1cccnc1` (stereo not given): the “Percent Effect” value amounted to -7.177%.
